PubChem BioAssay (NCATS)
Results filed as inconclusive are left out. Values without a mark were called inactive. Calls follow the shape of the dose curve; as a rule, active = well fitted cell-killing curve with a large enough effect; inconclusive = small, poorly fitted or top-dose-only effect; inactive = flat fitted curve, though single readings scatter.

assay: Cell Viability - LYMP2-009 (AID 968); conditions: LYMP2-009 lymphoblastoid cell viability; series mostly up to 92.2 µM; activity change, negative = viability loss: at the top concentration;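 also: cells exposed to compound for 24 h at 37 °C; 0% = DMSO alone and the full-kill end = tetraoctylammonium bromide at 92 µM; nearly all actives have a fitted effect of over 55% in size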
Description: NIH Chemical Genomics Center [NCGC]
NIH Molecular Libraries Screening Centers Network [MLSCN]
National Institutes of Environmental Health Sciences [NIEHS]
National Toxicology Program [NTP]
We have developed a 1536-well cell-based assay for quantitative high throughput screening (qHTS) against a number of cell lines to determine in vitro cytotoxicity of small molecules. This particular assay uses a human lymphoblastoid cell line (LYMP2-009) purchased from Coriell Institute for Medical Research.
NCGC Assay Protocol Summary:
The CellTiter-Glo luminescent cell viability assay (Promega) is a homogeneous method to measure the number of viable cells in culture. The end point readout of this assay is based on quantitation of intracellular ATP, an indicator of metabolic activity, using the luciferase reaction. Luciferase catalyzes the oxidation of beetle Luciferin to oxyluciferin and light in the presence of ATP. The luminescent signal is proportional to amount of ATP present.
Using the CellTiter-Glo luminescent cell viability assay, the amount of cellular ATP was measured in the lymphoblastoid cell line with complete culture medium following compound treatment for 24 hours. The assay was performed in opaque white Kalypsys 1536-well plates. In the screen, tetraoctylammonium bromide was used as positive control. Library compounds were measured for their ability to cause acute toxicity in the cell line, as reflected by a decrease in intracellular ATP levels, in a concentration-dependent manner. […] AC50 values were determined from concentration-response data modeled with the standard Hill equation.
qHTS protocol for CellTiter Glo lymphoblastoid cellular assay
[Step] [Parameter] [Value] [Description]
1. Reagent; 5 uL; 2500 lymphoblastoid cells/well
2. Time; 5 hr; 37 C incubation
4. Controls; 23 nL; Tetraoctylammonium bromide 6.4pM to 92 uM
5. Time; 24 hr; 37 C incubation
6. Reagent; 5 uL; CellTiter Glo reagent
7. Time; 30 min; Room Temperature
8. Detection; Luminescence; Viewlux plate reader
Keywords: cell viability, cytotoxicity, lymphoblastoid cell line, luminescence, NTPHTS, NTPHTS_NCGC, NIEHS, DSSTox, MLSMR, MLSCN, NIH Roadmap, qHTS, NCGC

SMILES	activity change, negative = viability loss [%]
O=C(Cl)c1c(Cl)cccc1Cl	-4.84
CC(=O)Nc1ccc(N)cc1	-9.79
Nc1cccc(S(=O)(=O)O)c1	-3.07
C/C(C=O)=C/c1ccccc1	-10.3
CCCCC(CC)CO (stereo not given)	3.98
Cc1cc(C(=O)O)ccc1[N+](=O)[O-]	0.951
O=C1OC(=O)c2c(Cl)c(Cl)c(Cl)c(Cl)c21	-6.03
CC(=O)c1cc(C)oc1C	-2.38
CC(=O)Nc1ccccc1C	-8.09
Cc1ccccc1C#N	-6.22
Cc1cscn1	-10.6
CCc1ccccc1O	-0.595
CCCCCCCCC/C=C/CC1CC(=O)OC1=O (stereo not given)	-8.44
O=Cc1ccc(CO)o1	-0.0371
CN(C)CCCCl	-3.9
CC(C)(O)C(=O)O	-14.8
FC(F)(F)c1cccc(Cl)c1	-1.96
Cc1ccc2oc(=O)ccc2c1	-8.19
CCC(=O)/C=C/C1C(C)=CCCC1(C)C (stereo not given)	-23.1
CCOCCO	-7.01

SMILES	activity change, negative = viability loss [%]
CCCCN(CCO)CCCC	-10.7
Nc1cc(Cl)c([N+](=O)[O-])cc1O	-17.8
CCCOCC(C)OCC(C)O (stereo not given)	-2.8
CC(C)(C)OC=O	-28.3
Cc1ccc(N(C)C)cc1	-1.64
CC=C(Cl)Cl	-1.73
COc1ccccc1[N+](=O)[O-]	7.27
O=[N+]([O-])c1cc(C(F)(F)F)ccc1Cl	-5.01
Cc1cc(C)cc([N+](=O)[O-])c1	-5.16
Cc1ccc(C)o1	-4.65
CC1CCC2CC1C2(C)C (stereo not given)	-8.36
O=Cc1ccc(C(=O)O)cc1	-5.32
CCNc1ccccc1	-9.5
CC(C)N(C)C	6.16
ClCCl	-3
O=C1CCCCC1	3.18
CC(CCl)OC(C)CCl (stereo not given)	-10.9
O=[N+]([O-])c1c(Cl)cc(Cl)cc1Cl	-14.3
CCCC(C)CO (stereo not given)	-8.27
Cc1cccc2sc(N)nc12	-10.2
